Assay results as given in PubChem BioAssay.
The source made the active and inactive calls. Unless noted, no rule for the calls is given here.

Key:
[1] = compounds binding Alexa647 anti-His antibody – biochemical, small-molecule microarray, 635 nm fluorescence, artefact control for SMM control protein annotation, primary screen (AID 1128); conditions: higher = more signal;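 also: score merges feature fluorescence with signal-to-noise for each printed compound spot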
[2] = tested on: Human papillomavirus type 1a E7 protein (residues 1-88); experiment: HPV1a E7 small-molecule binders, primary screen, biochemical, small-molecule microarray, residues 1-88, 635 nm (AID 1129); conditions: small-molecule microarray binding, fluorescence 635 nm; higher = more signal
[3] = molecular target: Focal adhesion kinase 1 (Homo sapiens) (UniProt Q05397); experiment: PTK2 protein binding on printed compound slides – biochemical, small-molecule microarray, 635/667 nm fluorescence, BSA, DTT, primary screen (AID 1130); conditions: 635 nm fluorescence, higher = more signal;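 also: composite of spot emission at 667 nm and signal to noise over triplicate slides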
[4] = tested on: Fibrinogen (Alexa647-labelled); experiment: Alexa647-fibrinogen binding to printed small molecules – biochemical, small-molecule microarray, 635/667 nm fluorescence, artefact control for SMM control-protein annotation, profiling panel (AID 1131); conditions: fibrinogen-A647 binding fluorescence, higher = more signal;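 also: z-score merges 667 nm fluorescence with per-spot signal-to-noise over triplicate slides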
[5] = molecular target: Follistatin (Homo sapiens) (UniProt P19883); experiment: FST protein binding to printed compounds – biochemical, small-molecule microarray, 635/667 nm fluorescence, primary screen (AID 1132); conditions: 635 nm fluorescence, higher = more signal
[6] = molecular target: Fibroblast growth factor 2 (Homo sapiens) (UniProt P09038); experiment: basic fibroblast growth factor binding to printed compounds – biochemical, small-molecule microarray, 635/667 nm fluorescence, primary screen (AID 1133); conditions: FGF2, fluorescence 635/667, higher = more signal
[7] = JC-1 mitochondrial potential readout, lung cancer cells – cell-based, A549, JC-1 fluorescence, basal, 24 h, 100 nL, profiling panel (AID 1138); conditions: higher = more signal;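 also: A549 lung adenocarcinoma cells under basal conditions with no added stimulus; test concentration not given here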
[8] = tested on: Lefty1; experiment: Lefty1 protein binding to printed compounds – biochemical, small-molecule microarray, 635/667 nm fluorescence, primary screen (AID 1139); conditions: fluorescence 635/667, higher = more signal
[9] = tested on: wheat germ agglutinin (Triticum aestivum), Alexa647-labelled; experiment: Alexa647-WGA lectin binding to printed small molecules – biochemical, small-molecule microarray, 635/667 nm fluorescence, artefact control for SMM control-protein annotation, profiling panel (AID 1140); conditions: WGA-A647 binding, 635 nm fluorescence, higher = more signal;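 also: score merges 667 nm feature emission with signal to noise over triplicate slides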
[10] = molecular target: Luciferin 4-monooxygenase (Photinus pyralis) (UniProt P08659); experiment: inhibition of purified Photinus pyralis luciferase – biochemical, luminescence, purified enzyme, 2006 set, primary screen (AID 1141); conditions: purified firefly luciferase, SteadyGlo luminescence, 30 min; higher = more signal, called active from +8 up or from −8 down;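 also: cell-free assay with purified firefly luciferase at 100 ng per well in PBS; test concentration not given here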
[11] = tested on: Wnt5a (protein binding on small-molecule microarray); experiment: small molecules binding Wnt5a protein – biophysical, small-molecule microarray, 635/667 nm fluorescence, primary screen (AID 1142); conditions: 635 nm fluorescence, higher = more signal;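 also: fluorescence read at 667 nm with signal to noise per printed feature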
[12] = ATP-based viability of Huh7 replicon cells – cell-based, CellTiter-Glo luminescence, basal, 48 h, cytotoxicity control for HCV replication inhibitor project, primary screen (AID 1143); conditions: higher = more signal, called active from +8 up or from −8 down;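 also: Huh7 hepatoma cells carrying a hepatitis C replication reporter with no stimulus; test concentration not given here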
[13] = Pseudomonas biofilm growth suppression – PAO1 strain, BacTiter-Glo luminescence, LB-PBS, primary screen (AID 1144); conditions: P. aeruginosa PAO1 biofilm, 12 h, higher = more signal
[14] = basal CRE-LacZ reporter activity in PC12 – cell-based, unstimulated, primary screen (AID 1145); conditions: no forskolin, luminescence, 4.5 h, higher = more signal, called active from +8 up or from −8 down
[15] = forskolin-driven CRE-LacZ activity in PC12 – cell-based, CRE-LacZ reporter, forskolin-stimulated, primary screen (AID 1146); conditions: luminescence, 4.5 h, higher = more signal, called active from +8 up or from −8 down;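 also: PC12 cells with 6xCRE LacZ reporter stimulated by forskolin 10 µM; beta-galactosidase reporter signal reflecting CREB driven transcription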
[16] = molecular target: Streptavidin (Streptomyces avidinii) (UniProt P22629); experiment: compounds binding control protein streptavidin – biophysical, small-molecule microarray, 635/667 nm fluorescence, artefact control for SMM compound annotation, primary screen (AID 1147); conditions: higher = more signal;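 also: signal reflects streptavidin binding to arrayed compounds as a control protein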
[17] = probe aInhba binding on compound microarray – biochemical, small-molecule microarray, 635/667 nm fluorescence, primary screen (AID 1148); conditions: higher = more signal;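 also: score merges 667nm spot fluorescence with signal-to-noise for antibody binding to printed compounds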
[18] = molecular target: Torsin-1A (Homo sapiens) (UniProt O14656); experiment: TOR1A wild-type binding on microarray – cell lysate, small-molecule microarray, lysate, 635/667 nm, primary screen (AID 1149); conditions: COS7 hTOR1A-WT lysate, 635 nm fluorescence, higher = more signal
[19] = molecular target: Torsin-1A (Homo sapiens) (UniProt O14656); experiment: torsin A mutant lysate binding on microarrays – cell lysate, small-molecule microarray, COS7 lysate, 635/667 nm fluorescence, primary screen (AID 1150); conditions: COS7 hTOR1A mutant lysate, 635 nm fluorescence, higher = more signal;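 also: score pools 667 nm emission and signal to noise measuring lysate protein binding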
[20] = tested on: Sonic hedgehog protein (Shh); experiment: Sonic hedgehog microarray binding compounds – biochemical, small-molecule microarray, 635/667 nm fluorescence, primary screen (AID 1151); conditions: 635 nm fluorescence, higher = more signal;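 also: Shh protein binding to compounds spotted on small-molecule microarray slides; score combines spot fluorescence intensity with signal-to-noise across triplicate slides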

Sequence of Focal adhesion kinase 1 (Homo sapiens) (Q05397 whole entry, looked up): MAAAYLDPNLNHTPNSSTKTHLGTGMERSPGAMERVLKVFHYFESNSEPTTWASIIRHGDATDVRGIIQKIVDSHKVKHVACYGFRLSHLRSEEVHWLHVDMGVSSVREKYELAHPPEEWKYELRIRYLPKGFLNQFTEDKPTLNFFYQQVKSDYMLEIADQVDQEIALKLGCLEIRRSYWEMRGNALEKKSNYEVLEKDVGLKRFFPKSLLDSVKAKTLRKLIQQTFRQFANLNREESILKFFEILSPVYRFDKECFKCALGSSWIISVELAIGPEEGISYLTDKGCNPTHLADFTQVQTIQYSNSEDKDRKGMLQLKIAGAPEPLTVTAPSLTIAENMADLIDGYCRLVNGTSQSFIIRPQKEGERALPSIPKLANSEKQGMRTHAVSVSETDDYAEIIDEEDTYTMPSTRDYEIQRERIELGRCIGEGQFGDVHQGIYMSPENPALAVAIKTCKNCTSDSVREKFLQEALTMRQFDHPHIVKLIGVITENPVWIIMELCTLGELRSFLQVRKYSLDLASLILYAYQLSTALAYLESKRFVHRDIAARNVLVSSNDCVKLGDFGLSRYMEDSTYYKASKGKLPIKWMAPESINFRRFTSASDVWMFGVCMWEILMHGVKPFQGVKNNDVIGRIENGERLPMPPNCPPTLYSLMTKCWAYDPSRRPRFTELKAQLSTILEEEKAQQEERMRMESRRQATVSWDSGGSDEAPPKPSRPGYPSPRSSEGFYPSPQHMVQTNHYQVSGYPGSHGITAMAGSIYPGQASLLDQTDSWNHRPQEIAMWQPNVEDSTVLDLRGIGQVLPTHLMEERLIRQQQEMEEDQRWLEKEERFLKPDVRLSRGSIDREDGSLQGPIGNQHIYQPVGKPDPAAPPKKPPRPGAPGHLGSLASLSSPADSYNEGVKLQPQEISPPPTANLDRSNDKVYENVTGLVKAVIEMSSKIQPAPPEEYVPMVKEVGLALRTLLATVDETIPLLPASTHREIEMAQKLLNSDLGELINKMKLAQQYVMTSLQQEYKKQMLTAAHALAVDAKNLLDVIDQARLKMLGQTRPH
Sequence of Streptavidin (Streptomyces avidinii) (P22629 whole entry, looked up): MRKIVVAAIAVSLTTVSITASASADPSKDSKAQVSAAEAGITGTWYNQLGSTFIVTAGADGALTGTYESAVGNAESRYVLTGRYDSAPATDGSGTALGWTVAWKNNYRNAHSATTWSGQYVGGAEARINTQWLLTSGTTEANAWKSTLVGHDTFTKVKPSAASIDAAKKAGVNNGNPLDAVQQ
Sequence of Torsin-1A (Homo sapiens) (O14656 whole entry, looked up): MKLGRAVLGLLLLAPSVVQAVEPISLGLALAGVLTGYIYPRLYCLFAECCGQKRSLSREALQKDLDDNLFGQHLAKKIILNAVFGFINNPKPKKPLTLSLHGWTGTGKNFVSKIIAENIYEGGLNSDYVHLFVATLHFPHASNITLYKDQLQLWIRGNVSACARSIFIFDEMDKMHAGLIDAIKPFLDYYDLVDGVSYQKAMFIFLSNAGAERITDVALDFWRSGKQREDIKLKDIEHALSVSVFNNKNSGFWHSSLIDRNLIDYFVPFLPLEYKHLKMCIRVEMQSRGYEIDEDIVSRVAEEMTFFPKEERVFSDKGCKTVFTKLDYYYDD
Sequence of Fibroblast growth factor 2 (Homo sapiens) (P09038 whole entry, looked up): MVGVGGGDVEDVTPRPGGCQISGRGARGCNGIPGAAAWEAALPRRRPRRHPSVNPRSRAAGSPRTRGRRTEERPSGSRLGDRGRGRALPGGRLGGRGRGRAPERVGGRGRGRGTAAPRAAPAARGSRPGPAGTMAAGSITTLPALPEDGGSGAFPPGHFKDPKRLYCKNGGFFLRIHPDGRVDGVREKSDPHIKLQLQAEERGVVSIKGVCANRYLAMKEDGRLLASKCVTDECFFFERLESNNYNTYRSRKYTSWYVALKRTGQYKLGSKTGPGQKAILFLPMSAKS
Sequence of Luciferin 4-monooxygenase (Photinus pyralis) (P08659 whole entry, looked up): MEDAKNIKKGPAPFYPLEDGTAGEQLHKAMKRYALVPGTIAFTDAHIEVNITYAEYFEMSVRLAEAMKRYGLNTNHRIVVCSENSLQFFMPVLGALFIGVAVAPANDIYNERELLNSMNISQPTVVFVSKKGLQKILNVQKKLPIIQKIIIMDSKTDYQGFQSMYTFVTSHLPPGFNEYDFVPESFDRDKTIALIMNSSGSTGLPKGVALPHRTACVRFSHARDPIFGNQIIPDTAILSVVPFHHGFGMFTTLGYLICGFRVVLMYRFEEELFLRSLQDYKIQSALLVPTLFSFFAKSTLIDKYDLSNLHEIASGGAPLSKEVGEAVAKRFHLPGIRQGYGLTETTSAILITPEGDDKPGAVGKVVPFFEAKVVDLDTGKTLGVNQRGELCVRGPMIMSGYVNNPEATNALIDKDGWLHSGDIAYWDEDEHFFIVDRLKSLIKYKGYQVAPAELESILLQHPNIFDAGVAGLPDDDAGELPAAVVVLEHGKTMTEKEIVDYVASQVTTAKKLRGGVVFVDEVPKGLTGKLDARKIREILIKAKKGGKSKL
Sequence of Follistatin (Homo sapiens) (P19883 whole entry, looked up): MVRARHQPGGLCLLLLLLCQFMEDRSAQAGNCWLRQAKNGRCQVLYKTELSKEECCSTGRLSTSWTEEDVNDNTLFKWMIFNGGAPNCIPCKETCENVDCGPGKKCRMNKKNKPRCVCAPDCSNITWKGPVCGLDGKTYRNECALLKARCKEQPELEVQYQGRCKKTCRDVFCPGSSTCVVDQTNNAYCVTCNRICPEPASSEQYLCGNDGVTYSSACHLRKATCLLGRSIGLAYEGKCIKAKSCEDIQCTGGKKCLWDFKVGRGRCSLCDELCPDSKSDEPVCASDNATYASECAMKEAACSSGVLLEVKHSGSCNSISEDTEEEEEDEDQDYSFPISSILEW

Row | SMILES | composite z-score [1] | composite z-score [2] | composite z-score [3] | composite z-score [4] | composite z-score [5] | composite z-score [6] | z-score [7] | composite z-score [8] | composite z-score [9] | z-score [10] | composite z-score [11] | z-score [12] | z-score [13] | z-score [14] | z-score [15] | composite z-score [16] | composite z-score [17] | composite z-score [18] | composite z-score [19] | composite z-score [20]
1 | CO[C@H]1O[C@H](CO)[C@@H](OC(=O)Nc2ccc3c(c2)OCO3)[C@H](OC(=O)Nc2ccc3c(c2)OCO3)[C@H]1OC(=O)Nc1ccc2c(c1)OCO2 | 2.47 | 1.22 | 0.0847 | 0.86 | 1.23 | 0.506 | -0.641 | 0.683 | 1.02 | -5.43 (inactive) | 0.158 | -1.2 (inactive) | -0.416 (inactive) | 1.05 (inactive) | -0.808 (inactive) | 0.697 | 0.297 | 0.713 | 1.74 | 0.942
2 | CS(=O)(=O)CCOC(=O)C1=CC(c2ccc(CO)cc2)=CC(c2cccs2)N(Cc2cccc(OC(F)(F)F)c2)C=C1C(=O)OCCS(C)(=O)=O (stereo not given) | 0.419 | 0.969 | 0.513 | 1.01 | 1.21 | 0.0903 | 1.91 | 0.836 | 0.929 | -1.86 (inactive) | 0.104 | -3.67 (inactive) | 0.676 (inactive) | 0.695 (inactive) | -2.12 (inactive) | 1.72 | 0.0047 | 1.45 | 0.543 | 0.75
3 | C=C(CCCC)/C(=C/C[C@H](OC(C)=O)c1ccc(CO)o1)c1cc(C(=O)OC)ccc1OC | 0.683 | 0.596 | 0.0945 | 0.579 | 1.29 | 0.708 | -0.925 | 1.42 | 0.789 | -1.45 (inactive) | 0.244 | -3.43 (inactive) | -0.193 (inactive) | 0.709 (inactive) | 0.0467 (inactive) | 0.772 | 0.0622 | 0.206 | -0.0953 | 1.53
4 | C=CCOC(=O)[C@H]1[C@@H]2C(=O)O[C@@H](c3ccccc3)[C@@H](c3ccccc3)N2[C@@H](c2ccc(OCCOC(=O)[C@H]3C[C@H]4C(=O)N[C@@H](CCCC[N+](C)(C)C)C(=O)N4[C@H]3c3ccc(O)cc3)cc2)[C@]12C(=O)Nc1ccccc12 | 0.94 | -0.0508 | 0.193 | 0.252 | 1.16 | 0.703 | 0.193 | 0.653 | 0.22 | -1.28 (inactive) | 0.0385 | -0.236 (inactive) | -0.968 (inactive) | -1.62 (inactive) | -1.06 (inactive) | -0.22 | -0.258 | 0.475 | 0.846 | 1.18
5 | COc1ccc([Si](C)(C)[C@H]2[C@H](CCO)O[C@@]3(C(=O)N(Cc4ccccc4)c4ccc(N5C(=O)COc6ccccc65)cc43)[C@@H]2C)cc1 | -0.12 | -0.127 | -0.0125 | 0.26 | -0.242 | -0.116 | 0.771 | -0.0702 | 1.1 | -0.369 (inactive) | 0.19 | -6.69 (inactive) | -0.539 (inactive) | -0.258 (inactive) | -0.81 (inactive) | 0.0375 | 0.189 | -0.503 | 0.105 | 1.92
